Screening results as filed in PubChem.
This is a sample that favours compounds with a hit; in the whole collection about 4.1% have one here.
TIM10 inh = growth inhibitors of isogenic TIM10 control yeast, primary screen, counter-screen for tim10-1 yeast inhibitor project, luminescence, uHTS; S. cerevisiae TIM10 strain growth, BacTiter-Glo luminescence, 24 h; inhibition, % at 10 µM; 330,000 tested, 1.4% active; AID 463195, 2010;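 active = inhibition of 40% or more at the single tested concentration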;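 note: wild-type TIM10 isogenic control strain grown at permissive 25 °C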
NALP1 yeast inh = NALP1 inflammasome inhibitors in reconstituted yeast, colorimetric, S. cerevisiae, triplicate retest. inhibition, % at 10 µM. S. cerevisiae NALP1/ASC/caspase-1 growth, X-gal OD620, 72 h. 280,000 tested, 0.61% active; in the data active = inhibition mostly above about 24%, no sharp cut-off; inactive = mostly below about 32%
tim10-1 inh = growth inhibitors of tim10-1 mutant yeast, primary screen, luminescence, uHTS; S. cerevisiae tim10-1 ts strain growth, BacTiter-Glo, 24 h; inhibition, % at 20 µM; 330,000 tested, 2.2% active;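 active = inhibition of at least 40%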;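 note: mutant grown at 25 °C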
tim23-1 inh = growth inhibitors of tim23-1 mutant yeast, primary screen, luminescence, uHTS; S. cerevisiae tim23-1 growth, BacTiter-Glo luminescence, 24 h; inhibition, % at 20 µM; 330,000 tested, 1.3% active; AID 463212, 2010;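 active = growth inhibition of the mutant yeast at or above 50%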;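 note: temperature-sensitive mutant grown at 25 °C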
NLRP3 yeast inh = NALP3 inflammasome inhibitors in reconstituted yeast, primary screen, luminescence, uHTS. Yeast reconstituted NLRP3/ASC/caspase-1, beta-gal luminescence, 24 h. AID 2825, 2010. 330,000 tested, 0.39% active. inhibition, % at 10 µM;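 active = inhibition of 50% or more; inactive = inhibition below 50%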
tim23-1 conf = tim23-1 mutant yeast growth inhibitors, confirmation, luminescence, single concentration; shares compounds with tim23-1 inh; inhibition, % at 20 µM; S. cerevisiae tim23-1 growth, BacTiter-Glo luminescence, 24 h; 4,400 tested, 83% active;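 active = inhibition above about 39% in either of two replicate wells at 20 µM, limit read from the data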;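 note: temperature-sensitive tim23-1 mutant grown at 25 °C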
Of the large screens only hits and unclear results are named; the others gave an inactive call (follow-up assays come after a bar, where shown).

CNC(=O)Oc1ccc2ncccc2c1	NALP1 yeast inh 51.5
CCCCCc1nc2c(c(=O)c3ccccc3n2C)c(=O)n1C1CCCCCC1	tim23-1 inh 70.4 | tim23-1 conf inactive
CN(C)c1ccc(/C=C2/C(=N\O)C3CCN2CC3)cc1	none
Cc1ccc(-c2nn(Cc3ccccc3)cc2C=O)cc1	tim23-1 inh 57.4 (no result: NALP1 yeast inh) | tim23-1 conf 54.9
Cc1[nH]c2ccc(OC(F)(F)F)cc2c1CCNCc1ccc(Cl)cc1	tim23-1 inh 66 | tim23-1 conf inactive
COC(=O)C1=C(c2ccc(F)cc2OCc2ccccc2)C[C@@H]2CC[C@H]1N2C(=O)NCc1cccc(C(F)(F)F)c1	none (no result: NALP1 yeast inh)
Cc1oc(-c2ccccc2)nc1CN1C(=O)C(C)N=C(c2ccccc2F)c2cc(Cl)ccc21 (stereo unspecified)	tim23-1 inh 52 | tim23-1 conf 57
COC(=O)C1=C(c2cccc(C#N)c2)C[C@@H]2CC[C@H]1N2C(=O)NCC1CC1	none (no result: NALP1 yeast inh)
